NPC1 prom act: qHTS Assay for NPC1 Promoter Activators | Huh7 NPC1 promoter luciferase reporter, 24 h | Potency, µM (highest dose often 9.22 µM), inactives show top-dose activation, most hits filed as activators | 320,000 compounds, 2.4% hits; note: % of control where 0% means no effect; nearly all actives have a fitted effect of over 60% in size
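Stably transfected Huh7 (NPC1 promoter→luciferase), 1500 cells/well in Opti-MEM + 10% FBS, 2 h settle, then compound 24 h at 37 °C. Luminescence after 10 min with Amplite reagent.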
SMN2 splice enh: qHTS Assay for Enhancers of SMN2 Splice Variant Expression | HEK293 SMN2-luciferase splicing reporter, luminescence, 30-36 h | Potency, µM (doses to about 46.1 µM), for inactives: top-dose activity change, positive = activation, actives largely listed as activators | 210,000 compounds, 2.8% hits; note: % of control where 0% means no effect; nearly all actives have a fitted effect of over 55% in size
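HEK293 cells carry an SMN2 […]–luciferase reporter in which exon 7 inclusion puts luciferase in frame. Cells were plated 10-12 h before compound addition, then incubated 30-36 h at 37C. ONE-Glo luminescence was read; sodium butyrate at 4.5 mM final served as control.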
Luc counter: Counterscreen for Luciferase (Kinase-Glo TM) Inhibition; Potency, µM (series often up to 38.3 µM), for inactives: top-dose activity change, negative = inhibition, usual class: inhibitors; 200,000 compounds, 0.28% hits; Kinase-Glo luciferase, ATP luminescence, 8 min; note: % is set by controls: 0 for no effect and ±100 for the full control effect; nearly all actives have a fitted effect of over 60% in size
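Light output from Kinase-Glo luciferase with luciferin and 10 uM ATP in 50 mM imidazole pH 7.2, KCl, MgCl2, Tween 20, BSA; compound pin-delivered, 8-min ambient incubation, then luminescence read.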
Rab9 prom act: qHTS Assay for Rab9 Promoter Activators. Huh7 Rab9 promoter-luciferase reporter, luminescence, 24 h. Potency, µM (series often up to 9.22 µM), for the others: at the highest dose activation, negative = inhibition, usual class: activators. 320,000 compounds, 2.8% hits; note: % of control where 0% means no effect; nearly all actives have a fitted effect of over 60% in size
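Stable Rab9-luc Huh7, 1500 cells/well, 2 h settle; cmpd in DMSO, 24 h, 37 °C/5% CO2; luciferase reagent 10 min RT; luminescence.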
ELG1 genotox: qHTS screen for small molecules that induce genotoxicity in human embryonic kidney (HEK293T) cells expressing luciferase-tagged ELG1. HEK293T ELG1-luciferase reporter, luminescence, 16 h. Potency, µM (doses to about 46 µM), without a hit: at the highest dose activity change, positive = activation, actives largely listed as activators. 330,000 compounds, 1.3% hits. AID 504466, 2011; note: % of control where 0% means no effect; nearly all actives have a fitted effect of over 60% in size
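Cells (2,000/well) expressing the ELG1-luciferase fusion are dosed by pin tool and kept 16 hr at 37 °C, 5% CO2. Signal comes from ONE-Glo luciferase reagent after 30 min at room temperature.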
FLuc modulator: qHTS profiling assay for firefly luciferase inhibitor/activator using purifed enzyme and Km concentrations of substrates (counterscreen for miR-21 project). Luciferin 4-monooxygenase (Photinus pyralis), P08659. purified FLuc, Km substrates, luminescence inhibition. Potency, µM (top dose mostly 57.5 µM), for the others: at the highest dose activity change, negative = inhibition, actives largely listed as inhibitors. 360,000 compounds, 6.9% hits. AID 588342, 2011;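 note: plate controls were vehicle for no effect and reference inhibitor for full effect; nearly all actives have a fitted effect of over 55% in size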
Target sequence (P08659 whole entry, looked up): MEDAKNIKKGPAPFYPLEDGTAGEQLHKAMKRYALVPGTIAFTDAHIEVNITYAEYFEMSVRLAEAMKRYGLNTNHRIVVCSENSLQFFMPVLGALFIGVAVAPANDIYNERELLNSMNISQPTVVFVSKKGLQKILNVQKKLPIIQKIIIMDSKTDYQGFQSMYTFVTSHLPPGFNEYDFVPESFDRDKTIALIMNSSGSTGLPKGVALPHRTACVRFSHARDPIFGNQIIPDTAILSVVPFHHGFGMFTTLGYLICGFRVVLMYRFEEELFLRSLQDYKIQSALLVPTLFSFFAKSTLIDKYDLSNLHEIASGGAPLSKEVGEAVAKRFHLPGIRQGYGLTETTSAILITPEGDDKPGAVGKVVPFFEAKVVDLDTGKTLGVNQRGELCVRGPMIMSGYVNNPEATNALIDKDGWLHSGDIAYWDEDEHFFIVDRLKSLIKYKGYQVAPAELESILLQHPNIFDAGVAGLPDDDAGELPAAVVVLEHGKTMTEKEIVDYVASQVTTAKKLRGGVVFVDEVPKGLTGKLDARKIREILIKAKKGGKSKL
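Purified P. pyralis luciferase (10nM final) with 10uM D-luciferin and 10uM ATP (Km levels) in 50mM Tris acetate pH 7.5, 10mM Mg acetate, 0.01% Tween-20, 0.05% BSA; qHTS 6-point titration, ~60 µM downward; luminescence read.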
Starred values were filed as active, the others as inactive. Rows were chosen to be rich in hits. Some 7.5% of all compounds tested hit in one or more screens of this group. Calls come from the whole dose curve; as a rule, active = well fitted curve in the direction sought with a large enough effect; inconclusive = small, poorly fitted or top-dose-only effect, or another doubt; inactive = no such curve, though single readings can be large; an effect the other way counts as inactive or inconclusive. Potency is the fitted concentration of half-maximal effect.

Cc1cccc2c1OCC/C2=N\NC(=O)COc1ccccc1Cl was read as NPC1 prom act 2.24µM*, SMN2 splice enh 22.2%, Luc counter -13.1%, Rab9 prom act 3.16µM*, ELG1 genotox inconclusive and FLuc modulator 3.79µM*.
`CCCCOc1ccc(C2=NC(c3ccccc3)=Nc3ccc(OC)cc3N2)cc1` gave SMN2 splice enh 5.1% and FLuc modulator -5.1%.
For CCOc1ccc(C(=O)CSc2nnc(N)s2)cc1 the results were NPC1 prom act 2.51µM*, SMN2 splice enh 11.6%, Luc counter -3.7%, Rab9 prom act 3.16µM*, ELG1 genotox inconclusive and FLuc modulator 13.5µM*.
Screening O=C(NC(=S)Nc1ccc2c(c1)OCO2)c1ccccc1 returned NPC1 prom act 1.41µM*, SMN2 splice enh 20µM*, Luc counter -7.1%, Rab9 prom act 1.58µM*, ELG1 genotox inconclusive and FLuc modulator 3.79µM*.
For O=C(NC12CC3CC(CC(C3)C1)C2)N(Cc1ccccc1)Cc1ccncc1 the results were NPC1 prom act 5.2%, SMN2 splice enh -2.1%, Luc counter -2.2%, Rab9 prom act -5.2%, ELG1 genotox -7.6% and FLuc modulator -0.6%.
For Cc1cc(C)cc(NC(=O)Nc2ccc3nc(N4CCN(C)CC4)cc(C)c3c2)c1 the results were FLuc modulator -19.7%.
Screening COc1cc(OC)c(NC(=O)NC(C)c2c(-n3cccc3)sc(C)c2C)cc1Cl (configuration not stated) returned SMN2 splice enh -3.9% and FLuc modulator -10.5%.
COc1ccc(C(=O)NC(=O)NC2(C(Cl)(Cl)Cl)OCCO2)cc1 was read as NPC1 prom act 0.355µM*, SMN2 splice enh 2.24µM*, Luc counter -7.7%, Rab9 prom act 0.251µM*, ELG1 genotox 0.651µM* and FLuc modulator 0.953µM*.
For O=C(Nc1ccc2c(c1)OCCO2)c1cnn(-c2ccccc2)n1 the results were NPC1 prom act inconclusive, Rab9 prom act 2.82µM*, ELG1 genotox inconclusive and FLuc modulator 4.78µM*.
Screening CCCCN(CC)CCOc1cccc2ccccc12 returned SMN2 splice enh 7.2%.
For O=C(Nc1nc(-c2ccccn2)cs1)c1ncc(Cl)c(Cl)c1Cl the results were NPC1 prom act -4.9%, SMN2 splice enh -10.2%, Luc counter -2.5%, Rab9 prom act -2.0%, ELG1 genotox -9.7% and FLuc modulator inconclusive.
Screening CN1c2ccccc2Oc2nnc(N3CCN(Cc4ccccc4)CC3)cc21 returned NPC1 prom act 22.9%, Luc counter 0.4%, Rab9 prom act inconclusive, ELG1 genotox 4.1% and FLuc modulator 19µM*.
COc1cccc(N/C=C/C(=O)c2ccc(C)cc2)c1 was read as NPC1 prom act 0.447µM*, Rab9 prom act 0.501µM*, ELG1 genotox 1.46µM* and FLuc modulator 0.239µM*.
O=C(COC(=O)C1CC1)Nc1ccc(N=Nc2ccccc2)cc1 was read as NPC1 prom act 3.55µM*, SMN2 splice enh 6.31µM*, Luc counter -5.0%, Rab9 prom act 0.631µM*, ELG1 genotox 20.6µM* and FLuc modulator inconclusive.

Bioassay records from PubChem.
